High-throughput results (PubChem BioAssay)
JNK3 blocker: JNK3 (human) kinase inhibition. P53779. purified JNK3 kinase activity, HTS. inhibition, % at 8 µM. 0.61% of 60,000 active. AID 746; in the data active means inhibition above about 17%
Target sequence (P53779 whole entry, looked up): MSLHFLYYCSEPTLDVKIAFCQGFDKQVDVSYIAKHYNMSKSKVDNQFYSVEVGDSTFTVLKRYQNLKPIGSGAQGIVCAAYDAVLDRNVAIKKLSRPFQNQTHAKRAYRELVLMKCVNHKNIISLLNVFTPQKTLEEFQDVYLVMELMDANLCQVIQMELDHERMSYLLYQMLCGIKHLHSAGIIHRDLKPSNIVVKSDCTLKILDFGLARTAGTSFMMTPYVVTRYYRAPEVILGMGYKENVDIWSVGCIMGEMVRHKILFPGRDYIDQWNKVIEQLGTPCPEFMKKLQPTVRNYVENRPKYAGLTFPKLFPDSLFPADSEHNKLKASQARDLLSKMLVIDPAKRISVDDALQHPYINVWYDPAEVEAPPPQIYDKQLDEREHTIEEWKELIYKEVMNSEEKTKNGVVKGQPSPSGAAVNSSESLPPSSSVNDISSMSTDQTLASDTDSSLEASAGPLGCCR
M1 antag: M1 muscarinic receptor (rat) antagonism; AID 628; B-score at 10 µM; 3.4% of 64,000 active; CHO-M1 cells, Fluo-4 calcium, ACh EC80 antagonist mode; active compounds read low;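 active means calcium fluorescence response, raw or row-and-column corrected B-score, differing from the plate sample mean either way at a set confidence level, mostly lower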
Her2 expr inh: Her2 kinase expression inhibition; HER2 level % of control, % at 10 µM; P04626; SKBR-3 HER2 protein level, AlphaScreen, 18-24 h; active compounds read low; 0.69% of 65,000 active;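 active means HER2 level under 5% of the carrier-only control; inconclusive means no clear call, values can overlap the other calls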;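 further: lower value means stronger loss of Her2 protein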
M1 ag: M1 muscarinic receptor agonism; 3% of 64,000 active; CHO-M1 cells, Fluo-4 calcium fluorescence, agonist mode; active compounds read high; AID 626; B-score at 10 µM;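 active means fluorescence rise, raw or as B-score row- and column-corrected plate score, outside the 99.7% band of its plate's samples, either direction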
FXIa mix inh: blocks human factor XIa in pooled compound mixtures; purified FXIa, fluorogenic substrate; inhibition, % at 5 µM; 0.19% of 62,000 active; P03951; AID 680;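 further: each value is inhibition by a whole ten-compound pool holding the compound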
FXIIa inh mix: factor XIIa (human) inhibition, mixture screen; P00748; purified FXIIa, fluorogenic substrate, pooled mixtures; inhibition, % at 5 µM; 0.2% of 62,000 active
M1 agonist conf: confirmation of rat M1 muscarinic receptor agonists; 19% of 1,700 active; shares compounds with M1 ag; fluorescence change (max-min) at 10 µM; CHO-M1 cells, Fluo-4 calcium fluorescence, agonist mode; actives lie on both sides;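 active means fluorescence change differs from the solvent-only DMSO control mean at a set confidence level in both duplicate runs; inconclusive means differs from solvent-only control mean in just one of two runs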;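 further: an EC20 dose of acetylcholine follows compound addition during the same imaging run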
M4 ag counter: rat M4 muscarinic agonism, M1 counter-screen. shares compounds with M1 ag. CHO M4/Gqi5 cells, Fluo-4 calcium fluorescence, agonist mode; actives lie on both sides. fluorescence change (max-min) at 10 µM. 9% of 1,700 active;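 active means fluorescence change differing from the plate's solvent-only control wells at 99.7% confidence in both duplicates, whether higher or lower; inconclusive means differs from solvent controls in only one of two duplicates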
Each line names hits and unclear results; the compound was inactive in the other large screens (follow-up assays come after a bar, where shown). Shown are actives, neighbours in structure and some others; about 6.9% of the full set was active somewhere. Unless noted, no stated cut-off is given here; in the data, active means inhibition above about 20% (passing the limit was not always enough); inactive means the rest.

CN1CCN(c2nc(-c3cccnc3)nc3ccccc23)CC1	none (no result: FXIa mix inh, FXIIa inh mix)
COc1ccc(OC)c(/C=c2\sc3nc(-c4cccs4)nn3c2=O)c1	M1 ag 13 | M1 agonist conf 478 | M4 ag counter 556
Nc1c(S(=O)(=O)c2ccccc2)c2nc3ccccc3nc2n1Cc1ccco1	M1 ag 2.9 (no result: JNK3 blocker) | M1 agonist conf inactive | M4 ag counter inactive
COc1ccc(-c2cc(=O)oc3c(C)c(O)c(CN(C)C)cc23)cc1	M1 ag 6.39 | M1 agonist conf inactive | M4 ag counter inactive
COc1cc(OC)c(C2=NOC(C(=O)O)C2)cc1Cl (stereo not given)	none
COc1cccc(C2C(C(=O)c3cccs3)=C(O)C(=O)N2CCCn2ccnc2)c1OC (stereo not given)	none
O=C(Cc1ccc(Br)cc1)N1CCCCCC1	none
CC(=O)c1ccc(Cc2cnc(N)s2)cc1	M1 ag 2.9, FXIIa inh mix 21 | M1 agonist conf inactive | M4 ag counter inactive
COc1ccc(OCC(O)Cn2c(=N)n(CCN3CCOCC3)c3ccccc32)cc1 (stereo not given)	M1 ag 7.47 | M1 agonist conf inactive | M4 ag counter inactive
COc1ccc(OCC(O)Cn2c(Nc3cccc(C)c3)nc3c2c(=O)n(C)c(=O)n3C)cc1 (stereo not given)	none (no result: FXIa mix inh, FXIIa inh mix)
O=C(Nc1ccc(N2CCOCC2)cc1)Nc1ccc2nc(-c3ccco3)c(-c3ccco3)nc2c1	M1 ag 2.81 | M1 agonist conf inactive | M4 ag counter inactive
O=S(=O)(c1ccc2nc(-c3ccco3)c(-c3ccco3)nc2c1)N1CCOCC1	none
CCN(CC)CCN1C(=O)C(=O)/C(=C(/O)c2ccncc2)C1c1ccccc1F (stereo not given)	M1 ag 35 | M1 agonist conf inactive | M4 ag counter inconclusive
Cn1c(=O)c2c(nc(N3CCCCC3)n2CCSc2nc3ccccc3o2)n(C)c1=O	none
COc1ccc(CNC(=O)C2COc3ccccc3O2)c(OC)c1 (stereo not given)	none
CCOC(=O)c1c(C)[nH]c(C(=O)CN2C(=O)NC(CC)(c3ccccc3)C2=O)c1C (stereo not given)	M1 ag 4.67 | M1 agonist conf inactive | M4 ag counter inactive
Cc1nccc2[nH]c(=O)c(C(=O)NC3CCN(Cc4ccccc4)CC3)cc12	none
Cc1ccc(-c2noc(CCC(=O)Nc3cccc(C#N)c3)n2)cc1	M1 ag 3.5 | M1 agonist conf inactive | M4 ag counter inactive
CCCn1c(NC(=O)c2ccccc2)nc2ccccc21	none
CCOC(=O)Cc1csc(NC(=O)CSc2ncnc3c2cnn3-c2ccccc2Cl)n1	M1 ag 11 | M1 agonist conf inactive | M4 ag counter inactive
Cc1cc(Cl)ccc1OCC(=O)OC(C)C(=O)N(C)C (stereo not given)	none
COc1ccc2c(c1OC)C(=O)N(c1cccc(C)c1)C2=O	none
CCC(Oc1ccccc1)C(=O)Nc1ccccn1 (stereo not given)	none
CCOc1ccc(NC(=O)C2CSC(c3ccncc3)=N2)cc1 (stereo not given)	none
O=C(OCC(=O)N1CCN(C(=O)c2ccco2)CC1)c1ccccc1OCc1ccc(Cl)cc1	M1 ag 4.5 | M1 agonist conf inactive | M4 ag counter inconclusive
CCOC(=O)C1CCCN(C(=O)Cn2sc3nc(C)cc(C)c3c2=O)C1 (stereo not given)	M1 ag 5.9 | M1 agonist conf inactive | M4 ag counter inactive
O=C(NCCCN1CCOCC1)c1cc(-c2ccc(Br)cc2)on1	M1 ag 2.2 | M1 agonist conf inconclusive | M4 ag counter inactive
CC(C)C(NS(=O)(=O)c1cccs1)C(=O)N1CCc2ccccc2C1 (stereo not given)	none
CCOC(=O)c1[nH]c2ccc(OC)cc2c1NC(=O)CN1CCN(c2ccccn2)CC1	none (no result: FXIa mix inh, FXIIa inh mix)
CCOC(=O)C(C)Sc1nc(-c2cccs2)ccc1C#N (stereo not given)	none (no result: FXIa mix inh, FXIIa inh mix)
CCCn1c(=O)c(C(=O)Nc2ccccc2C(=O)OCC)c(O)c2ccccc21	none
COc1ccc(C(=O)OCn2nnc3ccccc3c2=O)cc1OC	none
CCOC(=O)C1CCCN(C(=O)CN2CCN(Cc3ccc(Cl)cc3)C2=O)C1 (stereo not given)	M1 ag 23 (no result: JNK3 blocker) | M1 agonist conf 202 | M4 ag counter inactive
Cc1ccc(CNC(=O)c2cc3c(=O)n4ccccc4nc3n(Cc3ccco3)c2=N)cc1	M1 ag 4.8 (no result: FXIa mix inh, FXIIa inh mix) | M1 agonist conf 198 | M4 ag counter inactive
c1ccc2c(c1)Cc1cc(CN3CCOCC3)ccc1-2	none
COc1cc(OC)cc(C(=O)NCC(=O)N2CCCCC2)c1	none
CCOC(=O)N1CCN(C(=O)C(NS(=O)(=O)c2cccc3nsnc23)c2ccccc2)CC1 (stereo not given)	none
Cc1cc2ccccc2n1CCNC(=O)c1ccc(S(=O)(=O)N2CCOCC2)cc1	M1 ag 8.9 | M1 agonist conf inactive | M4 ag counter inactive
CC1(C)Cc2c(C#N)c(N3CCOCC3)nc(Cc3ccccc3)c2CO1	M1 ag 4.22 (no result: FXIa mix inh, FXIIa inh mix) | M1 agonist conf inactive | M4 ag counter inconclusive
Cc1c(C(=O)NCCc2ccccc2)oc2ccc(S(=O)(=O)N3CCOCC3)cc12	M1 ag 2.3 (no result: JNK3 blocker) | M1 agonist conf -31 | M4 ag counter inconclusive
Cc1cccc(C(CC(=O)N2CCCC2)c2ccccc2)c1O (stereo not given)	M1 ag 4.14 | M1 agonist conf inactive | M4 ag counter inactive
Nc1nc(-c2ccc(Cl)cc2)cc(C(F)(F)F)n1	none
CC(C)Cn1c2c(c(O)c(C(=O)Nc3ccc(F)cc3)c1=O)CCCC2	M1 ag 3 | M1 agonist conf inconclusive | M4 ag counter inactive
CCC(C)Sc1nc2c([nH]c3ccccc32)c(=O)n1C (stereo not given)	none
COc1ccccc1-n1c(SCC(=O)NC2CCCCC2)nc2c(c1=O)SCC2	none
CCc1cc2cccc(C)c2nc1SCC(=O)N1CCN(C(=O)c2ccco2)CC1	M1 ag 2.5 | M1 agonist conf inactive | M4 ag counter inactive
Cc1ccccc1C(=O)Nc1cccc(NC(=O)Cn2cnc3c(=O)n(C)c(=O)n(C)c32)c1	none
CCOc1ccc2nc(NC3=NCN(CC4CCCO4)CN3)nc(C)c2c1 (stereo not given)	none (no result: FXIa mix inh, FXIIa inh mix)
CC(C)CN1C(=O)c2ccc(C(=O)Nc3ccncc3)cc2C1=O	M1 ag 5.2 | M1 agonist conf inactive | M4 ag counter inactive
Cc1cccc(NC(=O)c2sc3nc(-c4ccccc4)cn3c2C)n1	M1 ag 2.39 (no result: FXIa mix inh, FXIIa inh mix) | M1 agonist conf inconclusive | M4 ag counter inactive
CCCCNC(=O)c1cc2c(=O)n3cccc(C)c3nc2n(CCN2CCOCC2)c1=N	none (no result: M1 antag, M1 ag)
